In PubChem BioAssay (EPA / NIEHS):
Records with an inconclusive call do not appear. The source made the active and inactive calls. How the source made its calls, unless noted: active means hit-call score of the fitted dose curve at least 0.9, where 1 is the maximum; inconclusive means response in the unintended direction; inactive means score below 0.9.

How the values were obtained:
[1] = ATG_TAL_CIS: Attagene CIS-FACTORIAL HepG2 Assay for human TAL Basal Promoter (AID 2282966; active means hit-call score of the fitted dose curve at least 0.9, where 1 is the maximum; inactive means score below 0.9;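 further: background control endpoint measuring basal TAL promoter reporter mRNA not a specific factor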); details: HepG2 Attagene cis-factorial TAL promoter reporter; actives raise or lower the signal
How it was run: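 After 24 hours of chemical exposure, transfected HepG2 cells yielded RNA that was converted to 6-FAM-labelled, HpaI-digested reporter fragments for capillary electrophoresis. Values derive from bidirectional fitting against DMSO controls.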

[2] = ATG_TGFb_CIS: Attagene CIS-FACTORIAL HepG2 Assay for human Transforming Growth Factor (TGF) (AID 2282967; active means hit-call score of the fitted dose curve at least 0.9, where 1 is the maximum; inactive means score below 0.9); details: HepG2 Attagene CIS TGFb reporter, mRNA transcription; actives raise or lower the signal
How it was run: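 HepG2 cells transiently transfected with cis-promoter-driven multiple reporter units measure endogenous TF activity; reporter mRNA quantified at 24 h by RT-PCR, FAM labeling, HpaI digestion and capillary electrophoresis. Bidirectional fit vs DMSO.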

[3] = target: Nuclear receptor subfamily 1 group I member 3 (Homo sapiens) (UniProt Q14994); test: ATG_CAR_TRANS: Attagene TRANS-FACTORIAL HepG2 Assay for human Constitutive Androstane Receptor (CAR) (AID 2282969); details: HepG2 Attagene TRANS-FACTORIAL CAR reporter;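 further: activators raise reporter mRNA above DMSO so AC50 marks induction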
How it was run: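 Signal is reporter mRNA induction relative to DMSO, measured 24 h after dosing by RT-PCR with fluorescent primer extension and capillary electrophoresis. Human HepG2 liver cells carried transiently transfected chimeric NR-Gal4/GAL4-UAS reporter constructs.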

[4] = target: Steroid hormone receptor ERR1 (Homo sapiens) (UniProt P11474); test: ATG_ERRa_TRANS: Attagene TRANS-FACTORIAL HepG2 Assay for human Estrogen-Related Receptor alpha (ERRa) (AID 2282971); details: HepG2 Attagene TRANS reporter, ERRa transactivation
Chain of Steroid hormone receptor ERR1 (Homo sapiens) (P11474 whole entry, looked up, the tested form may be a part): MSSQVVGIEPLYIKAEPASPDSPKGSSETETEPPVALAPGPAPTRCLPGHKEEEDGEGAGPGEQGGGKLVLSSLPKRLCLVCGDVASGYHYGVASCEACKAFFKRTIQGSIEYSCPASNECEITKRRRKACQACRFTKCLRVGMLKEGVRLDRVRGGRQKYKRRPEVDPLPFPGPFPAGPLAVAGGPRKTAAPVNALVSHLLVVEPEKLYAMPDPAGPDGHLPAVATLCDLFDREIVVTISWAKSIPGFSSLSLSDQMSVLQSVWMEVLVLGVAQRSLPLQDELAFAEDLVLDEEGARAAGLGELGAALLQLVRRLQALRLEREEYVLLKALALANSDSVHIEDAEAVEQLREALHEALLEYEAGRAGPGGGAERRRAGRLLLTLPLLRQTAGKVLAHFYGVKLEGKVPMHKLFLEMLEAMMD
How it was run: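 Reporter transcript induction was quantified by RT-PCR and capillary electrophoresis of FAM-labelled, HpaI-cut products after 24 h treatment of HepG2 cells carrying transiently transfected GAL4-UAS reporter units and an exogenous ERRa-Gal4 fusion; activity scored as increase over DMSO.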

[5] = target: X-box-binding protein 1 (Homo sapiens) (UniProt P17861); test: ATG_Xbp1_CIS: Attagene CIS-FACTORIAL HepG2 Assay for human X-box Binding Protein 1 (XBP1) (AID 2282972; active means hit-call score of the fitted dose curve at least 0.9, where 1 is the maximum; inactive means score below 0.9); details: HepG2 XBP1 cis-element reporter, Attagene multiplex; actives raise or lower the signal
Chain of X-box-binding protein 1 (Homo sapiens) (P17861 whole entry, looked up, the tested form may be a part): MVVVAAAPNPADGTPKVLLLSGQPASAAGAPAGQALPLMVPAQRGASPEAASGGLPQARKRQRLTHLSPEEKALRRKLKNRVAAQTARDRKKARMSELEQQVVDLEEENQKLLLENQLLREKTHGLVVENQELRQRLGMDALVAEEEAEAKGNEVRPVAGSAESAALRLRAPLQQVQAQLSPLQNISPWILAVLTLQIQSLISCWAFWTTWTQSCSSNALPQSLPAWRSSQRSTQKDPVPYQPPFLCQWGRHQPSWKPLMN
How it was run: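 Read-out: fluorescent reporter mRNA fragments resolved by capillary electrophoresis after RT-PCR. Human HepG2 liver cells carried transfected cis-promoter reporter units and were exposed to chemicals for 24 hours. Gain or loss of signal fitted relative to DMSO baseline.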

[6] = target: Hepatocyte nuclear factor 4-alpha (Homo sapiens) (UniProt P41235); test: ATG_HNF4a_TRANS: Attagene TRANS-FACTORIAL HepG2 Assay for human Hepatocyte Nuclear Factor 4 alpha (HNF4a) (AID 2282982); details: HepG2 HNF4a transactivation reporter, mRNA readout
Chain of Hepatocyte nuclear factor 4-alpha (Homo sapiens) (P41235 whole entry, looked up, the tested form may be a part): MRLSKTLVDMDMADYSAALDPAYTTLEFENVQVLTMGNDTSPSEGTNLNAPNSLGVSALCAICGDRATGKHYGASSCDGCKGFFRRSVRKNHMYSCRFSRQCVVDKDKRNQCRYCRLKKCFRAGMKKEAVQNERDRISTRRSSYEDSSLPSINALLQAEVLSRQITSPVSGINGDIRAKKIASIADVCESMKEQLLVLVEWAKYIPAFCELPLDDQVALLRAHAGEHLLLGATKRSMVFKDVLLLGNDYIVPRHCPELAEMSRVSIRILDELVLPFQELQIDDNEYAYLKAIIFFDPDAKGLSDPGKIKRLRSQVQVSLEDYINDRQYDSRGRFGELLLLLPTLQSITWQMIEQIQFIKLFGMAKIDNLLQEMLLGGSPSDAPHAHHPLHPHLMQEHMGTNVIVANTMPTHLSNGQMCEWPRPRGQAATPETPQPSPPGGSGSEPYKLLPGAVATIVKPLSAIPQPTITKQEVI
How it was run: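 Activity of an exogenous HNF4a–Gal4 fusion scored as induced GAL4-UAS reporter transcripts after 24 h chemical exposure of transfected human HepG2 cells. Read-out via RT-PCR with 6-FAM labelling and capillary electrophoresis; rise over DMSO baseline.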

[7] = ATG_M_32_TRANS: Attagene TRANS-FACTORIAL HepG2 Assay for M32 Transcription Factor (Internal Marker) (AID 2282984); details: HepG2 Attagene TRANS M32 internal marker reporter;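 further: transcript level of a background control reporter unit measured by RT-PCR and capillary electrophoresis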
How it was run: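 Internal background reporter in transfected HepG2: after 24 h chemical exposure, RNA reverse-transcribed, reporter cDNA amplified, fluorescently labelled and HpaI-cut, then sized by capillary electrophoresis. Gain of signal fitted against DMSO control.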

[8] = target: Nuclear receptor subfamily 4 group A member 2 (Homo sapiens) (UniProt P43354); test: ATG_NURR1_TRANS: Attagene TRANS-FACTORIAL HepG2 Assay for human Nuclear Receptor Related Protein 1 (NURR1) (AID 2282985); details: HepG2 Attagene TRANS reporter, mRNA readout
How it was run: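 Reporter transcript induction, measured by RT-PCR with fluorescent labelling, HpaI digestion and capillary electrophoresis, after 24 hr dosing of human HepG2 cells transiently expressing an exogenous NR-Gal4 fusion with GAL4-UAS-driven reporters; DMSO as baseline.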

[9] = target: Nuclear respiratory factor 1 (Homo sapiens) (UniProt Q16656); test: ATG_NRF1_CIS: Attagene CIS-FACTORIAL HepG2 Assay for human Nuclear Respiratory Factor 1 (NRF1) Orphan Gene (AID 2282987; active means hit-call score of the fitted dose curve at least 0.9, where 1 is the maximum; inactive means score below 0.9); details: HepG2 NRF1 cis-element reporter, Attagene multiplex; actives raise or lower the signal
Chain of Nuclear respiratory factor 1 (Homo sapiens) (Q16656 whole entry, looked up): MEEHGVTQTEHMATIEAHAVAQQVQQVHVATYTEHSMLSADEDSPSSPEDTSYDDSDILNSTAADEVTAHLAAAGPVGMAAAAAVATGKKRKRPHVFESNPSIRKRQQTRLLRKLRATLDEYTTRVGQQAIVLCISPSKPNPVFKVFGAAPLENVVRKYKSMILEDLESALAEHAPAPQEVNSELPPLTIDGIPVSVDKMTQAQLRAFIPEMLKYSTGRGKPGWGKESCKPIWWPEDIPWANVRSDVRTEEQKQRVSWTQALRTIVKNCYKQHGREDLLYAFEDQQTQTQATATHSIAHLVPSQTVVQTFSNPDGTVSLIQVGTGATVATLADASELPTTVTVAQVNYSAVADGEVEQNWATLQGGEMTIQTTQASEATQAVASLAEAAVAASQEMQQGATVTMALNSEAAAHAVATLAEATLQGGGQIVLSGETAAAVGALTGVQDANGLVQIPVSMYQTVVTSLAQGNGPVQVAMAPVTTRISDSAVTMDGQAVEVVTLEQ
How it was run: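 HepG2 cells transiently transfected with multiple cis-regulated reporter units, exposed 24 h. Reporter mRNAs measured by RT-PCR, fluorescent labelling, HpaI digestion and capillary electrophoresis; bidirectional fitting against DMSO.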

[10] = ATG_GAL4_TRANS: Attagene TRANS-FACTORIAL HepG2 Assay for GAL4 (Internal Marker) (AID 2282976); details: HepG2 Attagene TRANS GAL4 internal marker reporter
How it was run: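 First, HepG2 cells were transfected with reporter units under GAL4-UAS control. Next, they were treated with chemical for 24 h. Finally, RNA was reverse-transcribed, PCR-amplified, FAM-labelled and resolved by capillary electrophoresis, with induction scored against DMSO.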

[11] = target: Bile acid receptor (Homo sapiens) (UniProt Q96RI1); test: ATG_FXR_TRANS: Attagene TRANS-FACTORIAL HepG2 Assay for Farnesoid X Receptor (FXR) (AID 2282979); details: HepG2 Attagene TRANS FXR-GAL4 reporter transcription;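 further: hits raise reporter mRNA above DMSO so AC50 marks FXR activation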
Chain of Bile acid receptor (Homo sapiens) (Q96RI1 whole entry, looked up, the tested form may be a part): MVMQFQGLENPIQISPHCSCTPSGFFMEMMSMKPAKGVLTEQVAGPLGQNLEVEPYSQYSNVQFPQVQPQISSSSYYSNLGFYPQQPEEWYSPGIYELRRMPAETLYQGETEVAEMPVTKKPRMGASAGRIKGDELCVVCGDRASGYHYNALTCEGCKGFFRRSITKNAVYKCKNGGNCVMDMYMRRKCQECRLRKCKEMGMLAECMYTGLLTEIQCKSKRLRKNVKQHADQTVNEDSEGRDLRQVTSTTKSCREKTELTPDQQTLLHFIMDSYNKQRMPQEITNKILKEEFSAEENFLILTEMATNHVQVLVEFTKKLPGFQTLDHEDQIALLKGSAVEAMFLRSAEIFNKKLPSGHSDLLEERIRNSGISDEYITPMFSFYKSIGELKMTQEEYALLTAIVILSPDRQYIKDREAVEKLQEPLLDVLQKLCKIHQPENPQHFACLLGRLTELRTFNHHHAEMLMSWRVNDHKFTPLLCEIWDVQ
How it was run: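 Transient transfection of HepG2 with multiplexed GAL4-UAS reporter units; exogenous FXR-GAL4 chimera. Dose 24 h → TriZol RNA → oligo(dT) RT → PCR, 6-FAM primer extension, HpaI cut → CE. Gain vs DMSO.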

[12] = target: Oxysterols receptor LXR-alpha (Homo sapiens) (UniProt Q13133); test: ATG_LXRa_TRANS: Attagene TRANS-FACTORIAL HepG2 Assay for human Liver X Receptor alpha (LXRa) (AID 2282980); details: HepG2 Attagene TRANS reporter, LXRa transactivation
Chain of Oxysterols receptor LXR-alpha (Homo sapiens) (Q13133 whole entry, looked up, the tested form may be a part): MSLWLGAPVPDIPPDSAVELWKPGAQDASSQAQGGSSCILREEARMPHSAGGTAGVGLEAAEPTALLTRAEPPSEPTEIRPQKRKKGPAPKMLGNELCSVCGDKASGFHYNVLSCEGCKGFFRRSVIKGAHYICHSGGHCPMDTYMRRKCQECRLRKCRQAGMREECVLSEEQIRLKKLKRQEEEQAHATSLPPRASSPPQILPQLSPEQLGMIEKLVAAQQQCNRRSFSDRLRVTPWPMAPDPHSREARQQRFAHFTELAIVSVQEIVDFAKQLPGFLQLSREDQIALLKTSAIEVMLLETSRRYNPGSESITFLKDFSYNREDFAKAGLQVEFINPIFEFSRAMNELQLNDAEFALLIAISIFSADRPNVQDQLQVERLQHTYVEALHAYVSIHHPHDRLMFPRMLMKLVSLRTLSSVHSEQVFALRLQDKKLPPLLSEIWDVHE
How it was run: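 Transfect HepG2 with GAL4-UAS multiplex reporter constructs (TRANS format, chimeric receptor-GAL4); treat 24 h; extract RNA, reverse-transcribe, PCR-amplify, FAM-label, HpaI-digest; resolve fragments by capillary electrophoresis. Upward response vs DMSO.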

[13] = ATG_M_06_TRANS: Attagene TRANS-FACTORIAL HepG2 Assay for M06 Transcription Factor (Internal Marker) (AID 2282983); details: HepG2 Attagene TRANS M06 internal marker reporter;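 further: reporter transcript level by RT-PCR then capillary electrophoresis fluorescence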
How it was run: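 Background control endpoint: reporter mRNA from transiently transfected HepG2 after 24 h dosing, detected by RT-PCR with capillary electrophoresis fluorescence. Analysed for gain versus DMSO.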

[14] = target: Transcriptional activator Myb (Homo sapiens) (UniProt P10242); test: ATG_Myb_CIS: Attagene CIS-FACTORIAL HepG2 Assay for human Myeloblastosis (Myb) Proto-Oncogene Transcription Factor (AID 2282986; active means hit-call score of the fitted dose curve at least 0.9, where 1 is the maximum; inactive means score below 0.9); details: HepG2 Attagene CIS-FACTORIAL Myb reporter transcription; actives raise or lower the signal
Chain of Transcriptional activator Myb (Homo sapiens) (P10242 whole entry, looked up): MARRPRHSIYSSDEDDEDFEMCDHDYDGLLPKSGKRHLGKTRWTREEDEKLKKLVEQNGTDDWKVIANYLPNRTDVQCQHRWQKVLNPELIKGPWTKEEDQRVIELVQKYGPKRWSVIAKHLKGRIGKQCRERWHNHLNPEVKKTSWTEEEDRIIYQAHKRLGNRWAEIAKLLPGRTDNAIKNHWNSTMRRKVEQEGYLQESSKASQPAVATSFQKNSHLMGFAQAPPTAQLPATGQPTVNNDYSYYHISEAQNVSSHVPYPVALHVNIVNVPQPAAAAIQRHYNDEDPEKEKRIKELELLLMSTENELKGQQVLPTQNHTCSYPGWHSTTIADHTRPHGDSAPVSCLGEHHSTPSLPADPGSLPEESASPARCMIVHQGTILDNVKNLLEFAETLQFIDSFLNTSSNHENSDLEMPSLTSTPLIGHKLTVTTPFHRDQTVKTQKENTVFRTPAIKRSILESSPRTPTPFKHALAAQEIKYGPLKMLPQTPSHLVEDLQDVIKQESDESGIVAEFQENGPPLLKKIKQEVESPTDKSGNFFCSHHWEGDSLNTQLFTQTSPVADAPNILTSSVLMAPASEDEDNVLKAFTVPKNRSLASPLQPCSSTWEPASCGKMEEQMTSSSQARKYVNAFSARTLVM
How it was run: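 Transiently transfected HepG2 cells carrying a multiplexed cis-promoter reporter set report endogenous Myb activity after 24 h compound exposure. Reporter mRNA is read by RT-PCR with capillary electrophoresis of fluorescent products, fitted bidirectionally against DMSO.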

[15] = ATG_M_19_TRANS: Attagene TRANS-FACTORIAL HepG2 Assay for M19 Transcription Factor (Internal Marker) (AID 2282974); details: HepG2 Attagene TRANS-FACTORIAL M19 internal marker reporter
How it was run: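 HepG2 transiently transfected with GAL4-UAS multiplex reporter constructs, exposed 24 h; reporter RNA quantified by RT-PCR, 6-FAM labeling, HpaI digestion and capillary electrophoresis; internal background marker fitted upward versus DMSO.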

[16] = target: Estrogen-related receptor gamma (Homo sapiens) (UniProt P62508); test: ATG_ERRg_TRANS: Attagene TRANS-FACTORIAL HepG2 Assay for human Estrogen-Related Receptor gamma (ERRg) (AID 2282977); details: HepG2 Attagene TRANS reporter, ERRg transactivation;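 further: hits increase reporter signal over DMSO so potencies reflect activators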
Chain of Estrogen-related receptor gamma (Homo sapiens) (P62508 whole entry, looked up, the tested form may be a part): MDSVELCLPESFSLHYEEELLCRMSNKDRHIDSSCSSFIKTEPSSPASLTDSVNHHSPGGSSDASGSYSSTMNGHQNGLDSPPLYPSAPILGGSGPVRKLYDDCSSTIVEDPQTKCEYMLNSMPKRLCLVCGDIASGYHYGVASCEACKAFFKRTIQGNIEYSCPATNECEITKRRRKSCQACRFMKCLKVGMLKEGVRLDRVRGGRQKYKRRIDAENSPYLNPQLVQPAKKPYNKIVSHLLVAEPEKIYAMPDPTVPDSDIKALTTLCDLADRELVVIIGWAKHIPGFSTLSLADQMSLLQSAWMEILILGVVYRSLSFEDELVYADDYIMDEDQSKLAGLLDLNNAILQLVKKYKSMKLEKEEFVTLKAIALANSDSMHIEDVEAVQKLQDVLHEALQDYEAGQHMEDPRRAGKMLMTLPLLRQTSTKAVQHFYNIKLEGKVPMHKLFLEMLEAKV
How it was run: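 Exogenous NR-Gal4 chimera activity measured as reporter transcript induction after 24 h in transiently transfected HepG2 cells. RNA reverse-transcribed, PCR-amplified, 6-FAM-labelled and resolved by capillary electrophoresis; increase over DMSO baseline.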

[17] = target: Oxysterols receptor LXR-beta (Homo sapiens) (UniProt P55055); test: ATG_LXRb_TRANS: Attagene TRANS-FACTORIAL HepG2 Assay for human Liver X Receptor beta (LXRb) (AID 2282981); details: HepG2 Attagene TRANS GAL4-LXRb reporter, mRNA
Chain of Oxysterols receptor LXR-beta (Homo sapiens) (P55055 whole entry, looked up, the tested form may be a part): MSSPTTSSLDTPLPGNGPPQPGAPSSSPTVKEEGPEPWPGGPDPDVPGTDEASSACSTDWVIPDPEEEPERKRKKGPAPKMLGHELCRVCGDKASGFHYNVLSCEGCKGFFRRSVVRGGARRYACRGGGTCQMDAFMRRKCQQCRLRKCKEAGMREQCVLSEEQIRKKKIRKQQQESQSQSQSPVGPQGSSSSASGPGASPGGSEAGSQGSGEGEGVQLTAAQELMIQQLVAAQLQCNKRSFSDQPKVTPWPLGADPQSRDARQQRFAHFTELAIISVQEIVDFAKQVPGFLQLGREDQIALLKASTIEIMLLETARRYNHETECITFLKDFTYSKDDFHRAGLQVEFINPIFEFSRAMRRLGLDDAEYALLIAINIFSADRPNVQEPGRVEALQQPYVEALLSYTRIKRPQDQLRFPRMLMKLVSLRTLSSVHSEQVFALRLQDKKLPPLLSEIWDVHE
How it was run: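 After 24 h chemical treatment of transfected HepG2 cells carrying exogenous NR-Gal4 chimeras, reporter mRNA was quantified by fluorescent RT-PCR and capillary electrophoresis; activity taken as increase over DMSO controls.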

[18] = target: Glucocorticoid receptor (Homo sapiens) (UniProt P04150); test: ATG_GR_TRANS: Attagene TRANS-FACTORIAL HepG2 Assay for human Glucocorticoid Receptor (GR) (AID 2282978); details: HepG2 Attagene TRANS GR reporter, mRNA transcription;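 further: activators score as hits since higher reporter transcript over DMSO is fitted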
Chain of Glucocorticoid receptor (Homo sapiens) (P04150 whole entry, looked up, the tested form may be a part): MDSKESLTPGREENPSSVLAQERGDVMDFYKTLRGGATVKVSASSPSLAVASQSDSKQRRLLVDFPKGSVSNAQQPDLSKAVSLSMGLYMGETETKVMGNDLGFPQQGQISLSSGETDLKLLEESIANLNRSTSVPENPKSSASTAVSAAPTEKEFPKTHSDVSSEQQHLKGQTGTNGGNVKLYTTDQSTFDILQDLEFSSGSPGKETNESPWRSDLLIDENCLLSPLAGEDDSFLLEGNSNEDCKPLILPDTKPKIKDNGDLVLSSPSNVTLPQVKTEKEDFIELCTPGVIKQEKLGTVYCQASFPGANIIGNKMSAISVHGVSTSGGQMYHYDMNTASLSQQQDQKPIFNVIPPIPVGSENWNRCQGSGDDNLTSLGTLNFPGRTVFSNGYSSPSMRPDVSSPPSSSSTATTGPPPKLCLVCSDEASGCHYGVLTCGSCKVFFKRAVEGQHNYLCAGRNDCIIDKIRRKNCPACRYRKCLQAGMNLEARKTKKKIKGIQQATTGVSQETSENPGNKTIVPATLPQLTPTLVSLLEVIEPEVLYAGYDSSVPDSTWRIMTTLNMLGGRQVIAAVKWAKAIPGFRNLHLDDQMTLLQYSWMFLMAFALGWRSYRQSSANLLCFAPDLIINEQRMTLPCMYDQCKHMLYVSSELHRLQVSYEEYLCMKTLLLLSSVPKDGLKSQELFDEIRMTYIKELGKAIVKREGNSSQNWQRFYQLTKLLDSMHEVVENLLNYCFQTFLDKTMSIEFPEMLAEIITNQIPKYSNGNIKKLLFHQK
How it was run: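 HepG2 cells transiently transfected with GAL4-UAS reporter units and exogenous GR-Gal4 chimera, dosed 24 h. Reporter mRNA by RT-PCR, FAM labeling, HpaI digest and capillary electrophoresis; gain-of-signal fit versus DMSO.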

Measured: outcome

C1CCCCC1
inactive: [1] | [2] | [3] | [4] | [5] | [6] | [7] | [8] | [9]

N#Cc1cscn1
inactive: [1] | [2] | [5] | [10] | [11] | [12] | [6] | [13] | [8] | [14] | [9]

CCCCCC(C=O)=Cc1ccccc1
inactive: [1] | [2] | [5] | [15] | [10] | [11] | [13] | [7] | [14] | [9]

O=c1c(O)c(-c2ccc(O)cc2)oc2cc(O)cc(O)c12
inactive: [1] | [2] | [5] | [16] | [12] | [17] | [6] | [13] | [7] | [8] | [14] | [9]

CCCCCCCCCC(=O)OC
inactive: [1] | [2] | [5] | [15] | [6] | [14] | [9]

CCCCCCCCSCCO
inactive: [1] | [2] | [5] | [18] | [11] | [12] | [17] | [13] | [7] | [14] | [9]

O=C1OC(=O)c2c(Cl)c(Cl)c(Cl)c(Cl)c21
inactive: [1] | [2] | [4] | [15] | [10] | [16] | [11] | [17] | [6] | [7] | [8] | [14] | [9]

CCCCCCOCCOCCO
inactive: [1] | [2] | [5] | [15] | [17] | [6] | [13] | [7] | [14] | [9]

Nc1ccc(NCCO)c([N+](=O)[O-])c1
inactive: [1] | [2] | [4] | [5] | [10] | [16] | [18] | [6] | [13] | [8] | [14] | [9]

C=C(C#N)C(=O)OCC
inactive: [1] | [2] | [5] | [15] | [12] | [17] | [13] | [7] | [14] | [9]

CCCCCCC(=O)c1ccccc1
inactive: [1] | [2] | [5] | [15] | [11] | [9]

Nc1ccn([C@H]2CS[C@@H](CO)O2)c(=O)n1
inactive: [1] | [2] | [3] | [5] | [15] | [18] | [6] | [13] | [9]
